Test [1] in a line: qHTS assay to test for compound auto fluorescence at 535 nm (green) in HEK293 cells (AID 720680). Background: qHTS replaces the single test concentration by a dilution series.
Test [2] in a line: qHTS assay to test for compound auto fluorescence at 460 nm (blue) in HEK293 cell free culture (AID 720681). The gist of the method: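 Test compounds were pinned into cell-free culture medium (DMEM with 10% FBS) and fluorescence was read directly at Ex/Em 405/460 nm. Signals were expressed as fluorescence equivalents of triamterene, with DMSO vehicle as control.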
Test [3] in a line: qHTS assay to test for compound auto fluorescence at 535 nm (green) in HEK293 cell free culture (AID 720682). Put shortly:
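Green-channel intensity (Ex/Em 485/535 nm) was recorded from compound-treated wells containing only DMEM with 10% FBS. Fluorescein provided the equivalency standard.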

Test [4] is described as follows: qHTS assay to test for compound auto fluorescence at 590 nm (red) in HepG2 cell free culture (AID 720684). Put shortly:
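Red fluorescence (540 nm excitation, 590 nm emission) was measured after compound transfer into cell-free MEM supplemented with 10% FBS. Values are equivalencies against Rose Bengal sodium.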

A short description of test [5]: qHTS assay to test for compound auto fluorescence at 460 nm (blue) in HepG2 cell free culture (AID 720685). Put shortly: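 Compound (23 nL) or DMSO pinned into cell-free MEM with 10% FBS; blue fluorescence read at 405/460 nm excitation/emission, expressed as auto-fluorescence equivalency to triamterene.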
The nature of test [6]: qHTS assay to test for compound auto fluorescence at 535 nm (green) in HepG2 cell free culture (AID 720686).
Test [7] is described as follows: qHTS assay to test for compound auto fluorescence at 460 nm (blue) in HepG2 cells (AID 720687). The gist of the method: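 Cells (2,000/well in MEM with 10% FBS) attached overnight at 37 C, then were exposed to compound or DMSO for 1 hr at 37 C, 5% CO2. Fluorescence read at Ex/Em 405/460 nm, expressed as triamterene-equivalent signal.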
A short description of test [8]: qHTS assay to identify small molecule antagonists of the glucocorticoid receptor (GR) signaling pathway - cell viability counter screen (AID 720693). Note: nearly all actives have a fitted effect of over 55% in size.
Test [9] in a line: qHTS assay for identifying genotoxic compounds that show differential cytotoxicity against isogenic chicken DT40 cell lines with known DNA damage response pathways - wild type cell line (AID 743012). Note: nearly all actives have a fitted effect of over 60% in size. Note: potency is the fitted concentration of half-maximal effect. The gist of the method:
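Parental DNA repair-proficient DT40 cells, 300 per well, were pre-incubated ~0.5 h at 37 C/5% CO2, pin-dosed with compounds in DMSO, then incubated 40 h. Viability was read as CellTiter-Glo luminescence after 30 min at room temperature.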

The nature of test [10]: qHTS assay for identifying genotoxic compounds that show differential cytotoxicity against isogenic chicken DT40 cell lines with known DNA damage response pathways - Rev3 mutant cell line (AID 743014). Note: nearly all actives have a fitted effect of over 55% in size. Note: potency is the fitted concentration of half-maximal effect.
Test [11] is described as follows: qHTS assay for identifying genotoxic compounds that show differential cytotoxicity against isogenic chicken DT40 cell lines with known DNA damage response pathways - Rad54/Ku70 mutant cell line (AID 743015). Note: nearly all actives have a fitted effect of over 60% in size. Note: potency is the fitted concentration of half-maximal effect.
A short description of test [12]: qHTS assay to identify small molecule antagonists of the androgen receptor (AR) signaling pathway - cell viability counter screen (AID 743033; note: nearly all actives have a fitted effect of over 45% in size; note: potency is the fitted concentration of half-maximal effect).
Test [13] in a line: qHTS assay to identify small molecule antagonists of the thyroid receptor (TR) signaling pathway - cell viability counter screen (AID 743064). Note: nearly all actives have a fitted effect of over 50% in size. Note: potency is the fitted concentration of half-maximal effect. The gist of the method: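 In rat pituitary GH3.TRE-Luc reporter cells co-exposed to compound and 1 nM T3 for 23.5 h, cytotoxicity was assessed with CellTiter-Fluor in the same wells, read by fluorescence.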
For test [14], the target named is Glucocorticoid receptor (Homo sapiens) (UniProt P04150). Kind of test: qHTS assay to identify small molecule agonists of the glucocorticoid receptor (GR) signaling pathway (AID 720691; active = well fitted activation curve with a large enough effect in the signal ratio in the repeat runs, not every such curve was filed as active; the % refers to the signal ratio). Put shortly: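 GR-bla HeLa cells (beta-lactamase reporter under glucocorticoid response element) were plated 4 h at 37 C/5% CO2, given compounds in DMSO, and incubated 18 h at 37 C. LiveBLAzer B/G FRET substrate was added for 2 h at room temperature, then fluorescence intensity read.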
Glucocorticoid receptor (Homo sapiens), sequence (P04150 whole entry, looked up): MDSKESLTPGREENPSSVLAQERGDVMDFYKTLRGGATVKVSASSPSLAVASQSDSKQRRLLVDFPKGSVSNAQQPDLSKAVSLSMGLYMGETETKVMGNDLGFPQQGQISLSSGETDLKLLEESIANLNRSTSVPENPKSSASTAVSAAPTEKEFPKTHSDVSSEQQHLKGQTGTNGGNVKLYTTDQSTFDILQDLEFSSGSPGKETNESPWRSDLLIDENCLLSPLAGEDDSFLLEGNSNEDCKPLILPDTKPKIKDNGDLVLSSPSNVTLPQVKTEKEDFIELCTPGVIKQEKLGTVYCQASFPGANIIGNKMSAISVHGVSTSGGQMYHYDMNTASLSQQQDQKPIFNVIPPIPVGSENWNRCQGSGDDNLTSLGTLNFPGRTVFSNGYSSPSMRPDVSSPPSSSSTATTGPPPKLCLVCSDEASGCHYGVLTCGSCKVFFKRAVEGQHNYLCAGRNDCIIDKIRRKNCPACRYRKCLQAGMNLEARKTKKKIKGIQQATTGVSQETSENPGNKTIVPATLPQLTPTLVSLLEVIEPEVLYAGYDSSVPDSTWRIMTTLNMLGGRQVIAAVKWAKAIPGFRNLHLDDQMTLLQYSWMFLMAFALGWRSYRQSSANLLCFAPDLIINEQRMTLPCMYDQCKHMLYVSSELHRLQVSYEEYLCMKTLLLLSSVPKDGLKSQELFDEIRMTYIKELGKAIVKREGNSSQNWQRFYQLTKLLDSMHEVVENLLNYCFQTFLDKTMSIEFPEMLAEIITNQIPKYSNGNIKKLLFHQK

The target is the same in test [15]. Kind of test: qHTS assay to identify small molecule antagonists of the glucocorticoid receptor (GR) signaling pathway (AID 720692; active = well fitted inhibition curve with a large enough effect in the signal ratio in the repeat runs, not every such curve was filed as active; the % refers to the signal ratio). Put shortly: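 GR-bla HeLa cells (beta-lactamase reporter under glucocorticoid response element) were pre-plated 4 h at 37 C, treated with compounds plus 5 nM dexamethasone (final) for 18 h, then read by LiveBLAzer B/G FRET fluorescence after 2 h.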

Test [16] can be described thus: qHTS assay to identify small molecule antagonists of the androgen receptor (AR) signaling pathway using the MDA cell line - cell viability counter screen (AID 743041; note: nearly all actives have a fitted effect of over 45% in size; note: potency is the fitted concentration of half-maximal effect). Put shortly:
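MDA-kb2 AR-luc human breast carcinoma cells (MMTV-luciferase, AR/GR responsive) were treated with compounds plus R1881 agonist for 16 h at 37 °C. Viability was read as CellTiter-Fluor fluorescence in the same wells as the reporter assay.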

Test [17] in a line: qHTS assay to test for compound auto fluorescence at 590 nm (red) in HEK293 cell free culture (AID 720683). Put shortly: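 Tox21 10K library compounds were pinned into cell-free DMEM with 10% FBS and fluorescence was read at excitation 540 nm. Activity is expressed as Rose Bengal sodium equivalency.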

Structures are written as SMILES. Values joined by “and” are separate entries in the source; they are usually repeats but may differ in a detail not shown here. Equal values may be shown once. Records with an inconclusive call do not appear. Where a structure was tested more than once in an assay, its records may differ in their call. Active and inactive are the calls of the source. Unless noted, calls come from the whole dose curve; as a rule, active = well fitted curve in the direction sought with a large enough effect in the repeat runs; inconclusive = weak or mixed curves; inactive = no such curve, though single readings can be large; an effect the other way counts as inactive or inconclusive.

On to `O=[Se](O)O`, for which the Potency entry in test [1], in test [2], in [3], in test [4], in test [5] and in [6] was “inactive” in each case. Besides, the Potency entry in [7], in [8], in test [12] and in test [13] was “inactive” each time. The Potency in test [9] is 433 nM (active) and 5.23 µM (active); in test [10], 545 nM (active) and 4.16 µM (active); in test [11] it was 244 nM (active) and 2.34 µM (active).
Take `COCCOCCOCCO`: the Potency result in test [1], in test [2], in [3], in test [4], in test [5] and in test [6] was “inactive” in each case. Further, the Potency entry in test [7], in test [14], in test [15], in test [8], in test [9] and in test [10] was “inactive” in each case. In addition, the Potency entry in test [16] is “inactive”.
As to `CN(C)CCCN1c2ccccc2Sc2ccc(Cl)cc21`, the Potency result in test [1], in test [2], in test [3], in test [17], in test [4] and in test [5] was “inactive” in each case. In addition, the Potency entry in [6] and in [7] was “inactive” in each case. Moreover, the Potency in test [9] was 9.44 µM (active) and 13.7 µM (active); in test [10], 9.44 µM (active) and 27.3 µM (active); in [12], 24.5 µM (active); in test [16], 68.6 µM (active); in test [13], 11.9 µM (active) and 19.3 µM (active).
For the compound `C[N+](C)(C)CCO`, the Potency entry in test [1], in test [2], in test [3], in test [4], in test [5] and in test [6] was “inactive” in each case. Besides, the Potency entry in [7], in test [9], in test [10], in test [11], in [12] and in test [16] was “inactive” each time. Further, the Potency result in [13] is “inactive”.
With `CC(=O)O[C@]1(C(C)=O)CC[C@H]2[C@@H]3C=C(Cl)C4=CC(=O)CC[C@]4(C)[C@H]3CC[C@@]21C`, the Potency entry in test [1], in test [2], in test [3], in test [4], in test [5] and in test [6] was “inactive” in each case. Moreover, the Potency result in [7], in test [8], in test [12], in test [16] and in test [13] was “inactive” in each case. Also, the Potency was 10.6 µM (active) and 27.3 µM (active) in [9]; 11.9 µM (active) in test [10].
For `Brc1nc2ccccc2s1`, the Potency entry in [1], in [2], in test [3], in [4], in [5] and in test [6] was “inactive” in each case. Also, the Potency result in [7], in test [14], in test [15], in [8], in test [9] and in [10] was “inactive” in each case. Further, the Potency result in [12] and in test [13] was “inactive” in each case.
In the case of `OC[C@@H](O)[C@@H](O[C@@H]1O[C@H](CO)[C@H](O)[C@H](O)[C@H]1O)[C@H](O)[C@@H](O)CO`, the Potency entry in test [1], in test [2], in [3], in test [17], in [4] and in test [5] was “inactive” in each case. Besides, the Potency result in test [6], in test [7], in test [8], in test [9], in [10] and in [11] was “inactive” each time. In addition, the Potency entry in [12] and in test [16] was “inactive” throughout.
For the compound `CCCOCCO`, the Potency entry in test [1], in test [2], in test [3], in [4], in [5] and in test [6] was “inactive” each time. Besides, the Potency result in [7], in test [14], in [15], in [8], in [9] and in test [10] was “inactive” throughout. The Potency result in test [12], in test [16] and in test [13] was “inactive” in each case.
`O=C(CCCN1CCC(O)(c2ccc(Cl)cc2)CC1)c1ccc(F)cc1`: the Potency entry in [1], in test [2], in test [3], in test [4], in test [5] and in test [6] was “inactive” each time. The Potency entry in test [7], in test [14] and in test [16] was “inactive” throughout. Besides, the Potency is 5.96 µM (active) and 7.7 µM (active) in [9]; 3.35 µM (active) and 1.72 µM (active) in test [10]; 5.96 µM (active) and 1.72 µM (active) in [11]; 21.1 µM (active) and 54.5 µM (active) in [13].
Regarding `IC(I)I`, the Potency entry in test [1], in test [2], in test [3], in test [4], in test [5] and in [6] was “inactive” each time. Besides, the Potency result in test [7], in test [14], in test [15], in [8], in [9] and in test [10] was “inactive” throughout. The Potency result in [11] and in [16] was “inactive” in each case.
For `CC1=CC(C)(C)Nc2ccccc21`, the Potency entry in [1], in test [2], in test [3], in [17], in [4] and in [5] was “inactive” each time. For the same compound, the Potency entry in test [6], in test [7], in test [8], in test [10], in test [12] and in test [13] was “inactive” in each case. Also, in [9], the Potency entry is “inactive and 66.8 µM (active)”.
Regarding `Cc1ccc2c(c1)C(=O)OC2=O`, the Potency entry in test [1], in test [2], in test [3], in test [4], in [5] and in test [6] was “inactive” each time. The Potency result in test [7], in [14], in [15], in test [8], in test [9] and in test [10] was “inactive” each time. The Potency result in test [11] is “inactive”.

The record behind these values is PubChem BioAssay (Tox21).
